Bioassay records (PubChem BioAssay)
Most compounds without a hit are left out; they make up all but 11% or so of the library.
AmpC inh no detg = AmpC beta-lactamase inhibition without detergent. Potency, µM (highest dose often 57.1 µM), for inactives: at the top dose activity change, negative = inhibition, hits mostly inhibitors. P00811. AmpC nitrocefin hydrolysis, absorbance 480 nm, 0.0001% Triton. actives 0.52% (n = 330,000). AID 485341;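 further: plate controls were no compound for no effect and no enzyme for full effect; nearly all actives have a fitted effect of over 20% in size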
Target sequence (P00811 whole entry, looked up): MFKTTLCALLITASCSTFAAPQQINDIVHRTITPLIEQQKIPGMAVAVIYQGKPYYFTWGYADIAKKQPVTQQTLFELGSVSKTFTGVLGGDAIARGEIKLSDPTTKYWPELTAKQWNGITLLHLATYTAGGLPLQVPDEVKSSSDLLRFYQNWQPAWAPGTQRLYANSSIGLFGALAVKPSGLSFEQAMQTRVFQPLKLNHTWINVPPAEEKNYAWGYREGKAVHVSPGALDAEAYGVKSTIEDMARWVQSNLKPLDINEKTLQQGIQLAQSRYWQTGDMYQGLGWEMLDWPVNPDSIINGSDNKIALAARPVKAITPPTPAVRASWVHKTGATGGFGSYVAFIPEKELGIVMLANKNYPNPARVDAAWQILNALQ
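20 mM phosphate pH 7.0 + 0.01% (detergent screen) or 0.0001% Triton X-100; 5.3 nM AmpC reagent; cpd preinc 15 min RT; nitrocefin (800 uM stock) to start; A480 q20 s × 4 min; Activity was normalised to no-enzyme and no-compound control wells.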
Pf growth 48h = P. falciparum growth inhibition at 48 hours (one generation); P. falciparum luciferase growth in erythrocytes, 48 h; Potency, µM (highest dose often 28.7 µM), for the others: at the highest dose activity change, negative = inhibition, hits mostly inhibitors; actives 5.9% (n = 310,000)
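Compounds are pin-transferred into medium, infected erythrocytes (2% hematocrit, 0.1% parasitemia final) are added, and plates sit one parasite generation at 37 C in 5% CO2. Detection reagent is then added and luminescence measured.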
HCV inhibitor = HCV inhibition; Potency, µM (series often up to 41.8 µM), for inactives: at the highest dose activity change, negative = inhibition, actives largely listed as inhibitors; Huh7.5.1 HCVcc-Cre infection, luciferase reporter, 44 h; actives 3.4% (n = 340,000); AID 651820
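Cells seeded at 1,000/well and cultured 4 h, then compounds added followed by HCVcc-Cre virus (~0.5 moi). After 44 h further culture, luciferase substrate was added, plates held 15 min at room temperature, and luminescence read for 15 sec.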
Pf growth 96h = P. falciparum growth inhibition at 96 hour, primary screen for plastid delayed-death inhibitors. P. falciparum luciferase reporter growth, 96 h. Potency, µM (top dose mostly 28.7 µM), without a hit: at the top dose activity change, negative = inhibition, usual class: inhibitors. actives 6.9% (n = 320,000)
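Two parasite generations (96 h, 37 C, 5% CO2) of compound exposure in infected erythrocytes (0.05% parasitemia, 2% hematocrit). Luciferase-reporter P. falciparum; decreased luminescence indicates inhibited growth, aimed at apicoplast-acting delayed death.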
AmpC inh detg = AmpC beta-lactamase inhibition with detergent present. P00811. AmpC hydrolysis of nitrocefin, absorbance 480 nm, 0.01% Triton. Potency, µM (highest dose often 114 µM), inactives show at the top dose activity change, negative = inhibition, hits mostly inhibitors. actives 0.041% (n = 370,000). AID 485294;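 further: 0% = no-compound wells and -100% = no-enzyme wells; nearly all actives have a fitted effect of over 25% in size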
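20 mM phosphate pH 7.0 + 0.01% (detergent screen) or 0.0001% Triton X-100; 5.3 nM AmpC reagent; cpd preinc 15 min RT; nitrocefin (800 uM stock) to start; A480 q20 s × 4 min; Activity was normalised to no-enzyme and no-compound control wells.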
AMA1-RON2 inh = disrupts binding of P. falciparum AMA1 to RON2 | Potency, µM (series often up to 58.2 µM), for the others: top-dose activity change, negative = inhibition, actives largely listed as inhibitors | AlphaScreen AMA1-biotinylated RON2 peptide binding | actives 0.2% (n = 360,000);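 further: 0% = vehicle wells and -100% = peptide control; nearly all actives have a fitted effect of over 45% in size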
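AMA1 (3D7) with his tag at 25 nM final met compounds first, then biotinylated RON2 peptide at 25 nM; detection used donor plus acceptor beads, 10 µg/mL apiece, read by AlphaScreen after 30 min at room temperature.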
* hit, by the source's call; ? = inconclusive; nt = no result given; [ ] = remark or other dose. The call rests on the fitted dose curve; in most records, active means well fitted curve in the direction sought with a large enough effect; inconclusive means small, poorly fitted or top-dose-only effect, or another doubt; inactive means no such curve, though single readings can be large; an effect the other way counts as inactive or inconclusive. Unless noted, on the % scale 0 is the no-effect control and ±100 the full control effect; potency means the concentration at half of the fitted maximal effect.

SMILES | AmpC inh no detg | Pf growth 48h | HCV inhibitor | Pf growth 96h | AmpC inh detg | AMA1-RON2 inh
C=C(C)c1cccc(C(C)(C)NC(=O)Nc2cccnc2)c1 | -36% | ? | -7% | 4.7µM* | ? | 2%
CN(C)c1cccc(C(=O)Nc2nc3ccc(S(=O)(=O)N4CCCC4)cc3s2)c1 | nt | nt | nt | nt | 14% | nt
O=C(NNC(=S)NCc1ccccc1)c1cccnc1 | -14% | ? | 13% | 2.1µM* | 9% | 132%
CCCN1CCN(C(=O)C2CCN(c3nnc(C)c4c(C)n(-c5ccc(C)cc5)nc34)CC2)CC1 | 147% | 10µM* | 2.2µM* | ? | 0% | 3%
CCN(CCCNC(=O)CN(C)S(=O)(=O)c1cccc2nsnc12)c1cccc(C)c1 | 82% | ? | ? | 8.3µM* | -9% | -18%
COc1ccc(NS(=O)(=O)c2cc(NC(=O)c3sccc3C)ccc2N2CCOCC2)cc1 | -14% | 10µM* | ? | ? | 5% | -12%
Cc1ccc(C)c(S(=O)(=O)N2CCN(C(=O)CSc3ccccc3F)CC2)c1 | 60% | ? | -16% | 15µM* | 0% | 41%
COc1cc(NC(=O)c2cc3ccccc3cc2OC)ccc1NC(=O)c1cccs1 | -5% | -4% | 3.2µM* | 1% | 3% | 0%
Cc1ccc(C)c(CN2C(=O)c3ccccc3S(=O)c3ccc(C(=O)NCCc4ccc(Cl)cc4)cc32)c1 (stereo unspecified) | nt | nt | nt | nt | 0% | nt
CC(=O)N1CCc2cc(S(=O)(=O)NC(CC(C)C)C(=O)Nc3ccc(C(C)C)cc3)ccc21 (stereo unspecified) | nt | nt | nt | nt | 2% | nt
CCn1c2ccccc2c2cc(CNCc3ccc(OC)cc3OC)ccc21 | 94% | ? | 13µM* | -1% | -2% | ?
CC(C)C[C@H](NC(=O)c1[nH]cnc1C(=O)Nc1ccccc1)C(=O)OC(C)(C)C | 40% | 13µM* | -3% | ? | 15% | 112%
Cc1ccc(-c2ccc(=O)n(CC(=O)NCCc3ccccc3)n2)cc1 | nt | nt | nt | nt | 1% | nt
CCN(CC)c1ccc(NC(=O)CN(C)S(=O)(=O)c2cccc3nsnc23)c(C)c1 | nt | nt | nt | nt | 1% | nt
CCCCc1cc(=O)oc2cc(C)cc(OCC(=O)Nc3ccccn3)c12 | -15% | 4.1µM* | ? | ? | 2% | 6%
Cc1cccc(-c2nnn3c2nc(NCCc2ccc(S(N)(=O)=O)cc2)c2cc(Cl)ccc23)c1 | nt | nt | nt | nt | 11% | nt
NS(=O)(=O)c1cccc(NC(=O)COc2ccc([N+](=O)[O-])cc2)c1 | -33% | 9.3µM* | 4% | 119% | -8% | 4%
O=C1C(Cc2ccccc2)Nc2ncnc(N3CCc4ccccc4C3)c2N1Cc1ccc(Br)cc1 (stereo unspecified) | -8% | 10µM* | -11% | 13µM* | 4% | nt
CC1CCc2sc(C(=O)NN=C3CCC(c4ccccc4)CC3)cc2C1 (stereo unspecified) | -25% | 17% | 2% | 15% | -6% | 60%
O=C(Nc1ccc(S(=O)(=O)N2CCOCC2)cc1)c1cc(-c2ccccc2O)n[nH]1 | -14% | 10µM* | -18% | ? | 6% | 138%
CCCn1c(=O)c2sccc2n2c(CCCC(=O)NC3CCCCC3)nnc12 | nt | nt | nt | nt | 13% | nt
CCO[C@H]1OC(C(=O)N2CCN(Cc3ccc4c(c3)OCO4)CC2)=C[C@@H](c2ccc3c(c2)OCO3)[C@@H]1CCCO | 208% | 5.9µM* | -18% | 13µM* | 9% | -19%
Fc1ccc(-c2nc(Nc3ccc(F)c(Cl)c3)nc3c2COc2ccccc2-3)cc1 | nt | nt | nt | nt | 2% | nt
Cn1c(SCC(=O)NCc2ccccc2)nnc1-c1ccc(NC(=O)CCc2ccccc2)cc1 | -10% | ? | -14% | nt | -10% | -14%
CN(c1ccccc1C(=O)NCC1CCCO1)S(C)(=O)=O (stereo unspecified) | 0.16µM* | -4% | 7% | nt | 1% | -4%
SMILES | AmpC inh no detg | Pf growth 48h | HCV inhibitor | Pf growth 96h | AmpC inh detg | AMA1-RON2 inh
CCOc1ccc(-c2cc3c(=O)n(Cc4nc(-c5ccc(OC(C)C)cc5)oc4C)ccn3n2)cc1Cl | nt | nt | nt | nt | 1% | nt
CCOc1ccc(OCC)c(Nc2nc3ccc(Cl)cc3n3cnnc23)c1 | nt | nt | nt | nt | 13% | nt
CCCCSCCCNC(=O)c1cn(C)c2ccc(S(=O)(=O)N3CCCCCC3)cc2c1=O | nt | nt | nt | nt | 7% | nt
Cc1ccc(-c2nc(N/N=C/c3ccncc3)c3ccccc3n2)cc1 | 9% | nt | -23% | ? | 11% | 33%
COc1ccc(C#Cc2c(-c3ccccc3)n(C)c3ccccc23)cc1 | -39% | nt | ? | nt | nt | 42%
CC(=O)OCC(=O)C1(O)CCC2C3CCC4=CC(=O)C=CC4(C)C3C(O)CC21C (stereo unspecified) | 7% | 0% | 17% | -3% | 5% | 17%
C[N+]1(C)[C@@H]2CC(OC(=O)C(O)(c3cccs3)c3cccs3)C[C@H]1[C@@H]1O[C@@H]12 (stereo partly specified) | nt | ? | nt | 2% | nt | nt
COC(=O)C1=C(C)NC(C)=C(C(=O)OCCCN2CCC(c3ccccc3)(c3ccccc3)CC2)C1c1cccc([N+](=O)[O-])c1 (stereo unspecified) | nt | 1.5µM* | nt | 15µM* | nt | nt
COc1cccc(S(=O)(=O)NCc2ccc3c(c2)OCO3)c1 | -18% | nt | 2% | -20% | -2% | -6%
Cc1cccn2c(=O)c(/C=C(\C#N)c3nc4ccccc4n3C)c(Oc3ccc(Br)cc3)nc12 | nt | nt | nt | nt | 19% | nt
CCSc1nnc2c(n1)OC(c1ccc(C)cc1)N(C(C)=O)c1ccccc1-2 (stereo unspecified) | nt | nt | nt | nt | -1% | nt
CCCCn1c(=O)[nH]c(=O)c2c1nc(-c1ccccn1)n2CC | -17% | -3% | 8% | -28% | -4% | 13%
O=C(NC1CCOC1)c1ccc(OC2CCN(CCc3ccccc3)CC2)cc1 (stereo unspecified) | -18% | -6% | 1% | 2.3µM* | 2% | -2%
COC(=O)C1C(=O)C2=C(CC1C)NC(C)=C(C(=O)OC1CCCCC1)C2c1ccc(N(C)C)cc1 (stereo unspecified) | 221% | 5.9µM* | ? | 37% | -9% | ?
COc1ccc2[nH]c(C)c(CCN(Cc3cccs3)C(=S)Nc3ccc(F)cc3)c2c1 | -40% | 1.7µM* | 11µM* | 2.3µM* | ? | -9%
